{"source": "PubChem BioAssay AID1347056", "about": "(Sanford-Burnham Center for Chemical Genomics, 2019)", "note": "Among all 360,000 compounds or so, about 3,600 (1%) were called active. This is one part of a sample in which actives are shown more often than they occur.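 The calls were made as follows: active = compounds whose plate-normalised and pattern-corrected inhibition of the luciferase reporter signal at the single screening dose is 50% or more; inactive = the rest.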"}
{"assay": "inhibitors of TROY-driven NF-kB signaling, primary screen, Q293 LMP1-TROYcd cells, NF-kB luciferase, uHTS (AID 1347056)", "details": "Q293 LMP1-TROYcd NF-kB luciferase reporter, 4 h; at 10 µM; active compounds read high"}
{"compound": "CCCCC(NS(=O)(=O)c1ccc(C)cc1)C(=O)Oc1ccc2c3c(c(=O)oc2c1)CCC3", "note": "(stereo not drawn)", "inhibition": "69.9% (active)"}
{"compound": "Cc1ccc(NC(=O)Nc2ccc3oc(C)nc3c2)cc1", "inhibition": "-27.6% (inactive)"}
{"compound": "N#Cc1c(/N=C/N2CCCC2)oc(-c2ccccc2)c1-c1ccccc1", "inhibition": "51.8% (active)"}
{"compound": "O=C(Nc1ccccc1Cl)c1ccccc1S(=O)(=O)c1ccccc1[N+](=O)[O-]", "inhibition": "-26.1% (inactive)"}
{"compound": "CC(Oc1ccc(Br)cc1)C(=O)NCC(c1ccco1)N1CCCCC1", "note": "(stereo not drawn)", "inhibition": "7.2% (inactive)"}
{"compound": "CCOC(=O)/C(C#N)=C\\c1c(C)cc(C)c(COC(C)=O)c1C", "inhibition": "-28.3% (inactive)"}
{"compound": "O=C(CN1CCOCC1)Nc1ccc(NC(=O)CN2CCOCC2)c(Cl)c1", "inhibition": "-4.68% (inactive)"}
{"compound": "Cc1ccccc1OCC(=O)Nc1ccc(N2CCN(C(=O)C(C)C)CC2)c(Cl)c1", "inhibition": "52.5% (active)"}
{"compound": "COc1cccc2cc(C(=O)N(C)C)c(=O)oc12", "inhibition": "11% (inactive)"}
{"compound": "O=C(/C=C/c1cnc2ccccc2n1)NC1CCCCCC1", "inhibition": "-49.1% (inactive)"}
{"compound": "CN(C)C(=O)c1cccc(-c2cnc3sc(NCc4ccc5c(c4)OCO5)nn23)c1", "inhibition": "51.8% (active)"}
{"compound": "COC(=O)C1=C(C(=O)OC)[C@@H]2N(C)c3ccccc3[C@@]23C[C@@H](C(=O)OC)N(C(=O)c2ccco2)C3=N1", "inhibition": "7.75% (inactive)"}
{"compound": "O=C(COc1ccc([N+](=O)[O-])cc1)Nc1cccc(C(=O)Nc2ccccc2C(=O)O)c1", "inhibition": "13.9% (inactive)"}
{"compound": "O=C(Nn1c(SCc2ccc([N+](=O)[O-])cc2)nc2ccccc2c1=O)c1ccc(F)cc1", "inhibition": "36.3% (inactive)"}
{"compound": "COc1ccc(-c2cc(C(=O)N(C)Cc3ccc(OC)c(OC)c3OC)c3ccccc3n2)cc1OC", "inhibition": "19.6% (inactive)"}
{"compound": "O=C(OCc1ccccc1F)c1ccc2c(c1)OCCO2", "inhibition": "-79.6% (inactive)"}
{"compound": "O=c1c2c(nc3cc(-c4cccc(Cl)c4)[nH]n13)CCCC2", "inhibition": "59.5% (active)"}
{"compound": "C=CCN(CC=C)S(=O)(=O)c1ccc(C(=O)Nc2nc3c(s2)CCc2ccccc2-3)cc1", "inhibition": "4.01% (inactive)"}
{"compound": "O=C(NC(=S)Nc1cc(C(F)(F)F)ccc1N1CCOCC1)c1ccc(-c2cccc(Cl)c2)o1", "inhibition": "-13.2% (inactive)"}
{"compound": "O=C1CSC(=S)N1c1ccc(O)cc1", "inhibition": "50.1% (active)"}
{"compound": "O=c1ccc2cc(S(=O)(=O)NCCCc3ccccc3)ccc2[nH]1", "inhibition": "-7.06% (inactive)"}
{"compound": "COc1ccc(C(=O)NC2CCCc3c2cnn3-c2cccc(C)c2C)c(OC)n1", "note": "(stereo not drawn)", "inhibition": "55.4% (active)"}
{"compound": "COc1ccc(CN(C)C(=S)Nc2ccc(Cl)cc2Cl)cc1", "inhibition": "-7.98% (inactive)"}
{"compound": "CCOc1ccc(NCCC(=O)c2ccc3c(c2)OCO3)cc1", "inhibition": "9.47% (inactive)"}
{"compound": "Nc1ccc(-n2nncc2-c2ccco2)cc1", "inhibition": "-12.6% (inactive)"}
{"compound": "COc1ccc(C(=O)O)cc1S(=O)(=O)NCc1cccnc1", "inhibition": "-5.43% (inactive)"}
{"compound": "O=C(COC(=O)c1cccnc1Cl)NC(=O)NC1CCCCC1", "inhibition": "-1.94% (inactive)"}
{"compound": "COc1ccccc1NC(=O)N1CCCC1C(=O)NCc1cccs1", "note": "(stereo not drawn)", "inhibition": "7.15% (inactive)"}
{"compound": "COc1cccc(CNc2nc(NCc3ccccc3OC)nc3ccsc23)c1", "inhibition": "53.4% (active)"}
{"compound": "COC(=O)c1scc(C)c1NC(=O)CSc1ccc(Cl)cc1", "inhibition": "-6.59% (inactive)"}
{"compound": "O=C(COc1ccc2c3c(c(=O)oc2c1)CCC3)NC1CCCCC1", "inhibition": "-1.91% (inactive)"}
{"compound": "O=S(=O)(Cc1cc(Sc2ccccc2)nc(-c2ccccc2)n1)c1ccccc1", "inhibition": "-3.96% (inactive)"}
{"compound": "CCC(CC)C(=O)Nc1ccc(S(=O)(=O)Nc2nccs2)cc1", "inhibition": "-15.5% (inactive)"}
{"compound": "O=C(CNC(=O)c1ccccc1)NCC(=O)OCc1ccc(Cl)cc1", "inhibition": "17.5% (inactive)"}
{"compound": "O=[N+]([O-])c1cc(S(=O)(=O)NCCc2ccccn2)ccc1Cl", "inhibition": "-5.27% (inactive)"}
{"compound": "Cc1cc(C)c2c(=O)[nH]c(SCC(=O)Nc3ccc(Br)cc3)nc2n1", "inhibition": "10.6% (inactive)"}
{"compound": "COc1cc2c(cc1OC)C(=O)NCC(C)(C)O2", "inhibition": "32.5% (inactive)"}
{"compound": "CCCc1cc(=O)[nH]c(SCC(=O)Nc2sc3c(c2C#N)CCCC3)n1", "inhibition": "-13.3% (inactive)"}
